# 14-3-3g Raf: modulators of 14-3-3 gamma protein binding, primary screen, biochemical, fluorescence polarization. 14-3-3 protein gamma (Homo sapiens), P61981. FP, 14-3-3gamma / TMR-pS259-Raf peptide binding. inhibition, % at 40 µM. hit rate 0.19% among 160,000; in the data active = inhibition above about 30%;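 note: 0% = protein plus tracer without compound and 100% = blank with tracer alone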
# Target sequence (P61981 whole entry, looked up): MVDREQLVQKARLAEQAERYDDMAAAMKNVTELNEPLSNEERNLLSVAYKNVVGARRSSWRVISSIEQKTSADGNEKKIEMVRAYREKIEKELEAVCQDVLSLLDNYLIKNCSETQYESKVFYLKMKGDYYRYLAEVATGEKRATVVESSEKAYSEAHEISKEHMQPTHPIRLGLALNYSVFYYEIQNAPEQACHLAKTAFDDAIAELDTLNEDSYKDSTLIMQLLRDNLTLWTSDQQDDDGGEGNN
# * = called active by the depositor. The sample as a whole holds a higher share of hits than the screen did.
SMILES,14-3-3g Raf
Cn1ccnc1SCC(=O)c1ccc(Cl)cc1,8
COc1ccc2nc(SCCOC(=O)c3ccc(F)cc3)nc(C)c2c1,9
O=C(Nc1ccc2c(c1)C(=O)c1ccccc1C2=O)c1ccc(Br)cc1,-18
Cc1ccccc1Cn1c(CCNC(=O)c2ccc(F)cc2)nc2ccccc21,32*
CC(C)Cc1ccc(S(=O)(=O)N2CCC(Cc3ccccc3)CC2)cc1,2
O=[N+]([O-])c1ccc(CN2CCN(CC3CC=CCC3)CC2)cc1 (stereo not drawn),-15
O=C(CCc1nc(-c2cccs2)no1)Nc1ccccn1,-17
CC1=C(C(=O)OC(C)C)C(c2ccccc2C(F)(F)F)C2=C(CCCC2=O)N1 (stereo not drawn),0
CCC(C)C(Nc1ncnc2sc3c(c12)CCC3)C(=O)O (stereo not drawn),-8
CCC(=O)N1CCc2cc(Br)cc(S(=O)(=O)N3CCC(C(=O)Nc4ccc(CC)cc4)CC3)c21,-12
Cc1c(C(=O)OCCc2ccccn2)sc2ncn(Cc3ccc(F)cc3)c(=O)c12,0
CSc1nnc2c(n1)OC(c1ccccc1C)Nc1ccc(Br)cc1-2 (stereo not drawn),49*
Cc1cccc(OC(=O)c2cccc(N3C(=O)C4CCCCC4C3=O)c2)c1 (stereo not drawn),-5
COc1ccc(-c2coc3cc4oc(=O)c5cc(OC)ccc5c4cc23)cc1,-39
Cc1nc(N=Nc2ccc(S(=O)(=O)O)cc2S(=O)(=O)O)c(COP(=O)(O)O)c(C=O)c1O,35*
COc1ccc(-c2cc(C(F)(F)F)n3nc(C(=O)Nc4ccc5c(c4)OCO5)c(Cl)c3n2)cc1OC,-11
C=CCSc1nnc2c(n1)OC(c1cccc(F)c1)Nc1ccccc1-2 (stereo not drawn),-98
CC(=O)CN1C2=NCCCN2c2ccccc21,3
Cc1ccc(NC(=O)CCC(=O)N2N=C(c3ccc(Br)cc3)CC2c2ccc(Br)cc2)cc1 (stereo not drawn),-8
CCCSc1nnc2c(n1)OC(c1ccsc1)Nc1ccccc1-2 (stereo not drawn),64*
COc1ccccc1-n1nnnc1SCc1ccccc1,-2
CCc1ccc(NC(=O)CSc2nccn2-c2ccc(Cl)cc2)cc1,9
CCOc1ccc(NC2=CC(=NS(=O)(=O)c3ccc(CC)cc3)c3ccccc3C2=O)cc1,-7
COc1ccc(-c2ccc3c(N)c(C(=O)Nc4cccc(C(F)(F)F)c4)sc3n2)cc1,-26
O=C(O)CSc1nnc2c(n1)OC1(CCCC1)Nc1ccccc1-2,-4
SMILES,14-3-3g Raf
O=[N+]([O-])c1cnn(-c2nc(-c3ccc(F)cc3)cc(C(F)(F)F)n2)c1,-6
Oc1c(-c2ccc(F)cc2)c2nc3ccccc3nc2c2ccccc12,53*
Cc1cc([N+](=O)[O-])ccc1NC(=O)c1ccc(F)cc1,4
CCOC(=O)C1CCN(C(=O)CCn2c(=O)[nH]c3cc(OC)c(OC)cc3c2=O)CC1,-2
CC1=NN(C(=O)c2cc3nc(-c4ccccc4)cc(C(F)(F)F)n3n2)C(O)(C(F)(F)F)C1 (stereo not drawn),1
Cc1ccc2cc3cc(C(=O)NC4CCN(Cc5ccccc5)CC4)oc3nc2c1,-13
CCOC(=O)c1ccc(NC(=O)c2ccc(C3SCC(=O)N3Cc3ccccc3)cc2)cc1 (stereo not drawn),-14
Cc1ccc(S(=O)(=O)c2cccc(S(=O)(=O)N3CCCCCC3)c2)cc1S(=O)(=O)N1CCCCCC1,-16
CCOc1ccccc1CNC(=O)C1CCN(S(=O)(=O)c2ccc(C)cc2)CC1,10
C=CCSc1nnc2c(n1)OC(c1ccccc1C)Nc1ccccc1-2 (stereo not drawn),-7
CCOC(=O)c1cnc2c(C#N)cnn2c1-c1ccccc1,0
O=C(O)c1cccnc1SC1CC(=O)N(c2ccc(N3CCOCC3)cc2)C1=O (stereo not drawn),30*
CCc1ccc(C2=CC(c3cc(OC)c(OC)c(OC)c3)n3nnnc3N2)cc1 (stereo not drawn),6
Cc1cc(NS(=O)(=O)c2ccc(NC(=O)CCC(=O)O)cc2)no1,37*
Oc1sc(-c2ccccc2)cc1C=Nc1ccc(Cl)cc1,-4
Cc1cc(Br)c(O)c(C=Nc2ccc(N3CCOCC3)cc2)c1,-83
Cc1ccc(CNC(=O)CCNC(=O)c2ccc(Br)o2)cc1,-4
NC(=O)c1cc(N)ccc1N1CCCC1,31*
C=CCSc1nnc2c(n1)OC(C)(C)Nc1ccc(Br)cc1-2,112*
COc1ccc(N(C(=O)COc2ccccc2C)S(=O)(=O)c2ccc(C)cc2)cc1,-13
COc1ccc(Cl)cc1Nc1ncnc2sc3c(c12)CCCC3,-7
CC(C)CN1C(=O)C2C3CC4C5(C)CCCC(C)(C(=O)O)C5CCC4(C=C3C(C)C)C2C1=O (stereo not drawn),6
CCOC(=O)C1CCN(C(=O)c2nn(-c3ccc(OC)cc3)c(=O)c3ccccc23)CC1,-7
Oc1ccc(Cl)cc1N=Cc1ccc(OCc2ccccc2)cc1,-7
Cc1cc(C)cc(-n2ccnc2SCC(=O)Nc2c(C)cc(C)cc2C)c1,1
SMILES,14-3-3g Raf
O=C(Cn1c(=O)n(-c2ccccc2)c(=O)c2c3c(sc21)CCCC3)Nc1ccc2c(c1)OCCO2,8
COc1ccc(OC)c(-n2cnc3cc(C(=O)O)ccc32)c1,-19
COc1ccccc1NC(=O)c1cc2ccccc2c(C=Nc2ccc(NC(C)=O)cc2)c1O,73*
COc1ccc(CNC(=O)Cn2cc3c(n2)CCCCC3)cc1,2
CCN1/C(=C/c2ccc3cc(OC)ccc3[n+]2CC)Sc2ccc(C)cc21,42*
CCN(CC)c1ccc2cc(C(=O)Nc3ccccn3)c(=O)oc2c1,7
CC1=C(C(=O)Nc2ccccc2)C(c2ccc([N+](=O)[O-])cc2)NC(=S)N1 (stereo not drawn),4
COC(=O)CCCCCNc1ccc(C(=O)OC)cc1N,-12
Cc1nc2cc(C(=O)O)ccc2n1-c1ccccc1,-3
CCc1ccccc1N(C)S(=O)(=O)c1ccc2[nH]cc(C(=O)NCCc3ccccc3)c(=O)c2c1,-2
COc1ccc(-n2nc3ccc(NC(=O)c4cc(OC)cc(OC)c4)cc3n2)cc1,-1
OCCCc1nc2n(n1)C(c1cccc(Br)c1)C=C(c1cccs1)N2 (stereo not drawn),-7
Cc1ccc2nc(-c3ccc(N=Cc4ccc5c(c4)OCO5)cc3O)oc2c1,-109
COc1ccc(-c2nnc(SC)n2-c2ccccc2)cc1OC,-10
COc1cc2[nH]c(=O)n(CCC(=O)NCc3ccccc3)c(=O)c2cc1OC,-4
COc1ccccc1-n1nnnc1SCc1cc2c(cc1Br)OCO2,50*
Cc1cc(C)cc(NC(=O)c2ccc(S(=O)(=O)N3CCCC3)cc2)c1,6
COc1ccccc1CNC(=O)c1ccc(N2CC3CC(C2)c2cccc(=O)n2C3)c(NC(=O)c2cccnc2)c1 (stereo not drawn),14
CCSc1nnc2c(n1)OC(c1ccc(N(CC)CC)cc1)Nc1ccccc1-2 (stereo not drawn),39*
COc1ccc(C2C(C(=O)c3cccs3)=C(O)C(=O)N2c2nnc(C)s2)cc1OC (stereo not drawn),-5
O=C(CN1CCN(Cc2ccccc2Cl)C1=O)NCc1ccccn1,71*
Cc1ccc(C(=O)Nc2c(C)n(C)n(-c3ccccc3)c2=O)cc1[N+](=O)[O-],-4
CCCCSc1nnc2c(n1)OC(c1cccnc1)Nc1ccc(Br)cc1-2 (stereo not drawn),-34
